PubChem BioAssay AID1851 (National Center for Advancing Translational Sciences (NCATS), 2009)
The whole screen tested about 16,000 compounds, of which about 5,700 (36%) were called active. Inconclusive results (about 24%) are left out. Calls follow the shape of the dose curve; as a rule, active = well fitted curve in the direction sought with a large enough effect; inconclusive = small, poorly fitted or top-dose-only effect, or effect the other way; inactive = no such curve, though single readings can be large or run the other way. This is one part of the list.

target: Cytochrome P450 1A2 (Homo sapiens) (UniProt P05177); assay: Cytochrome panel assay with activity outcomes; conditions: recombinant CYP, pro-luciferin dealkylation, luminescence, p450-cyp1a2; series mostly up to 57.1 µM; activity, negative = inhibition: at the top concentration
% is scaled to controls: 0 for no effect and ±100 for the full control effect.

Chain of Cytochrome P450 1A2 (Homo sapiens) (P05177 whole entry, looked up): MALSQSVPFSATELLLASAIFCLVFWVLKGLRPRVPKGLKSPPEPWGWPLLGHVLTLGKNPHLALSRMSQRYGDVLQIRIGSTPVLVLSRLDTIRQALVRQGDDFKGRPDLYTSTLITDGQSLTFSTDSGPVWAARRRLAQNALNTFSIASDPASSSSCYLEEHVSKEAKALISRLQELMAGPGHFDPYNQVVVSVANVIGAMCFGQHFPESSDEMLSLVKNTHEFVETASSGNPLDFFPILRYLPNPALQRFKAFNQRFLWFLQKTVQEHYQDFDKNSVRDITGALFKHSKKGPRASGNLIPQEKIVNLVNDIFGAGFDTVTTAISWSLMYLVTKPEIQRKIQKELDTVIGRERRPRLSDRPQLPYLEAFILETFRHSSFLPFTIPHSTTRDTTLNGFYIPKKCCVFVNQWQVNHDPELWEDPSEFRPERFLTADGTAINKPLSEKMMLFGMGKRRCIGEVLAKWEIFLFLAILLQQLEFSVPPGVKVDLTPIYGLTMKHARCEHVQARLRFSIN

SMILES | activity, negative = inhibition | AC50
CCOC(=O)c1[nH]c2cc3c(cc2c1NC(=O)CN1CCc2ccccc2C1)OCO3 |  | 2.82 µM (active)
CCN1C(=O)[C@H]2[C@H]3[C@H](O)[C@H](O)C/C(=N/OC[C@@H](O)[C@H]4O[C@H]5OC(C)(C)O[C@H]5[C@@H]4O)[C@@H]3CC[C@@H]2C1=O | -1.85% [at 11.4 µM] (inactive) | 
N#Cc1cccc(-c2nc3cnc(N4CCNCC4)nc3n(C3CC3)c2=O)c1 |  | 5.01 µM (active)
CN(C)/C(CN1CCN(C=O)CC1)=C1\N=C(c2ccccc2)OC1=O |  | 14.1 µM (active)
CCc1ccc(C2=Nn3c(nnc3-c3cccs3)SC2)cc1 |  | 3.55 µM (active)
N/C(=N\O)c1cn([C@@H]2O[C@@H](CO)[C@H](O)[C@@H]2O)c2ncnc(NO)c12 | -18.7% [at 2.29 µM] (inactive) | 
CCOc1ccc(C(C)=O)cc1N1C(=O)C2C(C1=O)C1C=CC2C12CC2 (stereo not drawn) | -21.9% (inactive) | 
COC(=O)CCC(=O)NNC(=O)CCCOc1ccc(Cl)cc1Cl |  | 12.6 µM (active)
CSc1ccc(CNc2ccc(Cl)cc2)cc1 |  | 10 µM (active)
C[C@@]1(C(NC(=O)Cc2ccc(C(F)(F)F)cc2)c2ccc(-c3ccccc3)cc2)C[C@H]1C1CCCCC1 (stereo partly drawn) | 11% (inactive) | 
Cc1ccccc1-n1nc2c(c1NC(=O)c1c(-c3ccccc3Cl)noc1C)CSC2 | 1.48% (inactive) | 
CCC1(O)c2ccccc2-c2ncccc21 (stereo not drawn) |  | 14.1 µM (active)
CN(C)CC(CN(C)C)c1ccccn1 | -16.5% [at 11.4 µM] (inactive) | 
Fc1cccc(NC(=S)NCCCN2CCOCC2)c1 | -12.7% (inactive) | 
CC(=O)OC[C@@H]1O[C@@H](O/N=C2/C[C@@H](O)[C@@H](O)[C@@H]3[C@H]4C(=O)N(c5ccc(F)cc5F)C(=O)[C@@H]4CC[C@@H]23)[C@H](OC(C)=O)[C@H](OC(C)=O)[C@@H]1OC(C)=O | 2.88% [at 11.4 µM] (inactive) | 
CC(C)(C)C(=O)Nc1ccnc(-c2cccnc2)n1 |  | 2.24 µM (active)
FC(F)(F)c1nnc(-c2ccccc2)nc1Sc1ccccc1 |  | 1.41 µM (active)
COc1cccc(-c2ccc3ncnc(NCc4cccnc4)c3c2)c1 |  | 0.251 µM (active)
Cc1ccc(C)c(/C(=N\N=C(N)N)C2CC2)c1 | 1.09% [at 2.29 µM] (inactive) | 
O=C(Nc1cccc([N+](=O)[O-])c1)c1ccc(CSc2ccccc2)cc1 | -21.6% (inactive) | 
CC1(C)C(=O)C(c2ccccc2)=C2CN3C(=O)N(CCc4ccccc4)C(=O)C3(Cc3ccc(C(F)(F)F)cc3)C=C21 (stereo not drawn) | -12.9% (inactive) | 
Cc1nc2cnc(N3CCNCC3)nc2n(Cc2cccs2)c1=O |  | 0.631 µM (active)
C#CCCCO/N=C1/[C@H]2O[C@@H]2[C@@H](O)[C@H]2[C@H]1CCn1c(=O)n(C)c(=O)n12 | -0.0514% [at 11.4 µM] (inactive) | 
COC(=O)[C@@]1(Cc2ccccc2)[C@H]2c3cc(C(=O)N4CCCC4)n(Cc4ccc(S(C)(=O)=O)cc4)c3C[C@H]2CN1C(=O)c1ccccc1 | -17% (inactive) | 
Cc1cccc(CNc2cc(-c3ccc(N(C)C)cc3)ncn2)c1 |  | 1 µM (active)

SMILES | activity, negative = inhibition | AC50
Cc1cc(C)c(S(C)(=O)=O)c(Oc2ccc(F)cc2)n1 |  | 10 µM (active)
O=C(O)c1ccccc1C1c2ccccc2Oc2ccccc21 | -20.4% [at 2.29 µM] (inactive) | 
CC(=O)NNc1cccc(Cl)n1 | -17.3% (inactive) | 
COc1cccc([C@H]2Oc3ccc(OC)cc3/C(=N\OC[C@@H](O)[C@@H]3O[C@@H]4OC(C)(C)O[C@@H]4[C@H]3O)[C@@H]2O)c1 | -8.99% [at 11.4 µM] (inactive) | 
FC(F)(F)c1cc(-c2ccco2)nc(NCCc2ccccc2)n1 |  | 2.82 µM (active)
CC(C)[C@H](CO)Nc1nc(Nc2ccc(C(=O)O)c(Cl)c2)c2ncn(C(C)C)c2n1 | -16.8% (inactive) | 
C=CCN=C1CC(C)(C)CC(=O)/C1=C(\O)c1ccccc1 | 3.8% (inactive) | 
CCOC(=O)C1=C(c2ccccc2)N=c2s/c(=C\c3ccco3)c(=O)n2C1c1cccs1 (stereo not drawn) |  | 6.31 µM (active)
COc1ccc(O[C@H]2C=C[C@@H](c3ccccc3)O[C@H]2COC(=O)CC/C(C)=N/O[C@@H]2O[C@H](COC(C)=O)[C@H](OC(C)=O)[C@H](OC(C)=O)[C@H]2OC(C)=O)cc1 | 7.86% [at 11.4 µM] (inactive) | 
COC(=O)C1=C(CSc2nncn2C)NC(=O)NC1c1ccc(F)cc1 (stereo not drawn) | -36.1% (inactive) | 
Cc1ccccc1/C=C1\OC(=O)c2ccccc21 |  | 1.26 µM (active)
COC(=O)C1C(O)=C(C=NCc2ccccc2)C(=O)CC1(C)C (stereo not drawn) | -9.45% (inactive) | 
O=C(c1csnn1)N1CCC2(CCN(Cc3nccs3)CC2)CC1 | -4.92% (inactive) | 
CC1=NNC(=O)C1CCC(=O)N/N=C\c1ccccc1[N+](=O)[O-] (stereo not drawn) | -21.8% (inactive) | 
C[N+]1(C)CCc2cc(O)c(O)cc2[C@H]1Cc1ccc(O)c(O)c1 | -12.1% [at 2.29 µM] (inactive) | 
C[C@H](O)C(=O)C1=Nc2c(nc(N)[nH]c2=O)NC1 | -9.29% (inactive) | 
COc1ccc(C(=O)Nc2ccc(OCC(F)(F)C(F)F)c(C(F)(F)F)c2)cc1OC | -9.8% (inactive) | 
Cc1ccc(C(CC(N)=O)c2ccco2)cc1 (stereo not drawn) | -5.6% (inactive) | 
COc1ccccc1CN1CC[C@@]2(CCCN(S(C)(=O)=O)C2)C1 | -14.3% (inactive) | 
CCOC(=O)c1ccc(N)cc1 |  | 2 µM (active)
COc1ccccc1-c1cc(NCc2cnc(C)cn2)ncn1 |  | 12.6 µM (active)
Cc1nc2cccc([N+](=O)[O-])c2n1CCCN(C)C | -16.9% [at 11.4 µM] (inactive) | 
FC(F)(F)c1cnc(/C=C/Nc2ccccc2Cl)c(Cl)c1 |  | 1.41 µM (active)
Cc1c(Cl)c([N+](=O)[O-])nn1Cc1ccc(C(=O)N/N=C\c2cccc(Br)c2)o1 |  | 3.16 µM (active)
CC(C)(C)C(=O)NC(=S)NCCc1ccccc1 |  | 7.08 µM (active)

SMILES | activity, negative = inhibition | AC50
O=C(CSc1nnc(-c2ccccn2)n1Cc1ccco1)Nc1ccc2c(c1)OCO2 | -17.1% (inactive) | 
O=C(Nc1cccc2ncccc12)c1ccc(-c2ccc(Br)cc2)o1 |  | 0.501 µM (active)
COc1ccccc1NC(=O)CN1CCN(C2c3ccccc3-c3ccccc32)CC1 |  | 15.8 µM (active)
CC(=O)NN1C(=O)c2ccc(Oc3ccc([N+](=O)[O-])cc3)cc2C1=O | 9.51% (inactive) | 
CCOc1c2ccc(C(=O)NCc3ccco3)cc2nn1CC |  | 2.51 µM (active)
CSc1ccc(NC(=O)NCCCN2CCN(c3ccccc3F)CC2)cc1 |  | 2.51 µM (active)
CC(=O)NCCNc1ncnc2ccc(-c3cccc(NS(C)(=O)=O)c3)cc12 |  | 15.8 µM (active)
CCN1C(=O)/C(=C/C=C2/SCCN2C)SC1=S |  | 1 µM (active)
COc1ccc([C@H](O)c2ccccn2)cc1 | -16% [at 11.4 µM] (inactive) | 
Cc1ccc(CNC(=O)C2CC(c3ccccc3[N+](=O)[O-])=NO2)cc1 (stereo not drawn) |  | 5.01 µM (active)
COc1ccc(C)cc1NC(=O)CCC(=O)Nc1nnc(C(F)(F)F)s1 | -6.76% (inactive) | 
CC(C/C=N/NC(=O)COc1cc(Cl)ccc1Cl)c1ccccc1 (stereo not drawn) |  | 0.562 µM (active)
CCNc1ncc2ncc(=O)n(Cc3cccs3)c2n1 |  | 2 µM (active)
Cc1ccccc1-c1cc(N(C)C)ncn1 |  | 2 µM (active)
COc1ccc(C(=O)NN)cc1COc1ccc(Br)cc1 |  | 0.2 µM (active)
FC(F)(F)c1ccccc1-c1ccc2ncnc(NCc3cccnc3)c2c1 |  | 1 µM (active)
COc1ccccc1-c1ccc2ncnc(NCc3ccccc3)c2c1 |  | 2 µM (active)
N#Cc1ccc(CN2CCCC3(CCN(C(=O)c4cccc(F)c4)CC3)C2)cc1 | 1.62% (inactive) | 
COc1ccc2[nH]cc(CCNc3ccnc(-c4ccc5c(c4)OCO5)n3)c2c1 |  | 0.631 µM (active)
Cc1ccc2ncc([N+](=O)[O-])n2c1 |  | 6.31 µM (active)
COc1ccc(OC)c(C2C(C(=O)Nc3nc4ccccc4s3)=C(C)NC3=C2C(=O)CCC3)c1 (stereo not drawn) |  | 1.41 µM (active)
Cn1c(=O)c2c(n(Cc3ccccc3)c1=O)NC(=O)C2CC(=O)NCc1cccc(Cl)c1 (stereo not drawn) | 15.8% (inactive) | 
NC(N)=NC(N)=Nc1c(F)c(F)c(F)c(F)c1F | 10.9% [at 2.29 µM] (inactive) | 
COc1ccc(CNc2ncncc2-c2cccc(NS(C)(=O)=O)c2)c(OC)c1 |  | 15.8 µM (active)
COc1cc2nc(SCc3ccc(Cl)cc3Cl)n(Cc3cccs3)c(=N)c2cc1OC |  | 5.01 µM (active)

SMILES | activity, negative = inhibition | AC50
COC(=O)c1[nH]c(C)c(/C(O)=C2\C(=O)C(=O)N(CCN(C)C)C2c2cccs2)c1C (stereo not drawn) | -24.7% (inactive) | 
CCSc1ccc2c(c1)N(CCCN1CCN(C)CC1)c1ccccc1S2 |  | 0.316 µM (active)
CC(C)CCn1nnnc1C(c1ccc(F)cc1)N1CCN(C(=O)c2ccco2)CC1 (stereo not drawn) | -26.7% (inactive) | 
O=C(c1csnn1)N1CCC2(CC1)CN(C(c1ccccc1)c1ccccc1)C2 | -12.6% (inactive) | 
C[C@@]12CC[C@@H]3c4ccc(O)cc4CC[C@H]3[C@H]1C[C@@H](O)[C@H]2O | -6.98% [at 25.6 µM] (inactive) | 
CCOC(=O)C1CCCN(C(=O)CSCc2ccccc2)C1 (stereo not drawn) | -15.5% (inactive) | 
CN(C)CCCNC(=O)CCc1nc2ccccc2c(=O)[nH]1 | -6.97% (inactive) | 
CCOc1ccc(N=C2NC(=O)C(CC(=O)O)S2)cc1 (stereo not drawn) | -10.5% (inactive) | 
COc1cc(N2CCOCC2)ncn1 | -18.1% (inactive) | 
COc1ccccc1CNc1ccnc(-c2ccc(N(C)C)cc2)n1 |  | 0.794 µM (active)
COc1ccc(Cc2n[nH]c(=O)c3ccccc23)cc1OC | 7.79% (inactive) | 
C[C@H]1CC[C@H]2C(=O)N3[C@H](c4ccc(Br)cc4)[C@@H](C)CC[C@H]3C(=O)N2[C@@H]1c1ccc(Br)cc1 | -10.6% [at 11.4 µM] (inactive) | 
COC(=O)Cn1c(CN(Cc2ccccc2)Cc2ccccc2)nc2c1c(=O)[nH]c(=O)n2C | -13.7% (inactive) | 
CS(=O)(=O)Nc1cccc(-c2ccc3ncnc(N4CCNCC4)c3c2)c1 |  | 12.6 µM (active)
COCC(=O)N1CCC2(CC1)CN(Cc1ccccc1OC)C2 | 19.2% (inactive) | 
COc1cccc(/C=N/n2nnc3c(cnn3-c3ccccc3)c2=O)c1 | -27.9% (inactive) | 
CN(C)N1C(N)=C(C#N)C(c2cccnc2)C2=C1CC(C)(C)CC2=O (stereo not drawn) | -4.23% (inactive) | 
CCOC(=O)CC(=O)CSc1nc(-c2cccnc2)cc(C)c1C#N |  | 10 µM (active)
O=C(c1ccccc1Nc1ccc(SC(F)F)cc1)N1CCCCC1 |  | 14.1 µM (active)
CC(C)(CN)CN | 2.94% [at 11.4 µM] (inactive) | 
COc1ccc(NC(=O)c2cc(S(=O)(=O)N3CCS(=O)(=O)CC3)ccc2Cl)cc1 | 6.23% (inactive) | 
COCCNc1ncnc2ccc(-c3ccccc3OC)cc12 |  | 2 µM (active)
CCC(C)NC(=O)NC(=O)N(C1CCCCC1)S(C)(=O)=O (stereo not drawn) | 6.61% (inactive) | 
